Article PMC4336329 (PLoS ONE, 2015)
The whole screen tested about 310,000 compounds, of which about 14,000 (4.5%) showed an effect of 50% or more. Effects have a minus sign here. The sample as a whole holds a higher share of strong results than the screen did.

Molecular target: human ether-à-go-go-related gene (hERG) potassium channel (human, UniProt Q12809)
Experiment: primary screen, population patch clamp on CHO cells stably expressing hERG; higher = less effect of the substance
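Also: peak tail current of the secondary pulse compared with the same well before compound.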

human ether-à-go-go-related gene (hERG) potassium channel, sequence (Q12809 whole entry, looked up): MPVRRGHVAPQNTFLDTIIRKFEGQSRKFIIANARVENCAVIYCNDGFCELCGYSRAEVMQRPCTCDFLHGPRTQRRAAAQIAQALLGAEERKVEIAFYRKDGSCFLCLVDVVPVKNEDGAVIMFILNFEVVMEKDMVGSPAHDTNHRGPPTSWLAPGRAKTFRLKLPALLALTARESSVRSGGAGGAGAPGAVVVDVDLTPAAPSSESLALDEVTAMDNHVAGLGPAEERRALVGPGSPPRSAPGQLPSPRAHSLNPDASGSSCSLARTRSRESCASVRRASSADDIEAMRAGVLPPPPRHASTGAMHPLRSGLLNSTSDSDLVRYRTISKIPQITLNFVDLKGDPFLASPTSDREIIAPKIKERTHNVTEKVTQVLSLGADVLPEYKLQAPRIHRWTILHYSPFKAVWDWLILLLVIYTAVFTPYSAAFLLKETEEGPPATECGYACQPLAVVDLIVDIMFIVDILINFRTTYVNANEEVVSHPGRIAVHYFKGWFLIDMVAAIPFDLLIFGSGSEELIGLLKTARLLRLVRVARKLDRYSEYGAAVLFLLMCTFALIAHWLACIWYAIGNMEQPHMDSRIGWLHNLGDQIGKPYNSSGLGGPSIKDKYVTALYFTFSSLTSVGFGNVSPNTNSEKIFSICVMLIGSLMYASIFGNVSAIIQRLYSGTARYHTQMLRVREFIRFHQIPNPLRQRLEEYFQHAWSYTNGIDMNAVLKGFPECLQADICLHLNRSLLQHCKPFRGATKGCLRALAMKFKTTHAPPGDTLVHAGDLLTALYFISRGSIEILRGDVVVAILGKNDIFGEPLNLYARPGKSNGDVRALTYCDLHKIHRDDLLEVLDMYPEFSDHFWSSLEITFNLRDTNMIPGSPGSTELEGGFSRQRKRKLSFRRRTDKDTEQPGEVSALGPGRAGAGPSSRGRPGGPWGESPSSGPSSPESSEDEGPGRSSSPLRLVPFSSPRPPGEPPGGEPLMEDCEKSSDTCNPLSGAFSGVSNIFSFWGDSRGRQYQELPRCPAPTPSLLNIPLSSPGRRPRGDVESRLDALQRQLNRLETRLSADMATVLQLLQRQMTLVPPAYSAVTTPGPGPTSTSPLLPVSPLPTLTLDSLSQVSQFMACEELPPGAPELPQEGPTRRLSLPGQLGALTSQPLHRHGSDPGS

First: Cc1noc(C)c1COc1ccc(C(=O)OCC(N)=O)cc1
Second: CCOC(=O)C(=O)Nc1ccc(OCc2ccccc2)cc1
The “hERG current change (%, negative = inhibition) at 10uM” value of the first is lower: 18% for the first, 20.2% for the second.

Going from `O=C(Nc1ccc(Cl)cc1)c1ccc(-n2cccn2)c([N+](=O)[O-])c1` to `CCN(CC)C(=O)c1ccc(NC(=O)c2cccc(C(F)(F)F)c2)cc1`, the “hERG current change (%, negative = inhibition) at 10uM” value falls from 4.78% to 4.47%.

Compared with `CC(C)c1nc2c(s1)CCc1onc(-c3cccc([N+](=O)[O-])c3)c1-2`, `Cc1cc(C)nc(/N=C(\N)Nc2cccc([N+](=O)[O-])c2)n1` is lower in “hERG current change (%, negative = inhibition) at 10uM” value: 16.4% for the first, -28.7% for the second.

Going from `COc1cc(OC)cc(-n2nnnc2SCC(=O)N2CCCC2)c1` to `Cc1ccc(-n2nnnc2SCC(=O)NC2CCCc3ccccc32)c(C)c1` (centres unmarked), the “hERG current change (%, negative = inhibition) at 10uM” value rises from -30.2% to -7.69%.

First: CCn1ccnc1CN1CCCC(C(=O)c2cccc(C(F)(F)F)c2)C1 (centres unmarked)
Second: O=C(c1cccc(C(F)(F)F)c1)C1CCCN(Cc2ncc[nH]2)C1 (centres unmarked)
The “hERG current change (%, negative = inhibition) at 10uM” value of the first is lower: -31.1% for the first, 0.0209% for the second.

First: COCC(=O)N1CCCC(C(=O)c2ccc(C(F)(F)F)cc2)C1 (centres unmarked)
Second: O=C(c1ccc(C(F)(F)F)cc1)C1CCCN(Cc2ccc(CO)o2)C1 (centres unmarked)
The “hERG current change (%, negative = inhibition) at 10uM” value of the first is higher: -0.113% for the first, -24.6% for the second.

Going from `O=C(c1cccc(C(F)(F)F)c1)C1CCCN(Cc2cccn2-c2ncccn2)C1` (centres unmarked) to `O=C(c1ccc(C(F)(F)F)cc1)C1CCCN(Cc2cccn2-c2ncccn2)C1` (centres unmarked), the “hERG current change (%, negative = inhibition) at 10uM” value rises from -95.7% to -80.3%.

Going from `O=C(c1cccc(C(F)(F)F)c1)C1CCCN(C(=O)CCc2cnccn2)C1` (centres unmarked) to `O=C(c1cccc(C(F)(F)F)c1)C1CCCN(Cc2cccn2-c2ccccn2)C1` (centres unmarked), the “hERG current change (%, negative = inhibition) at 10uM” value falls from -15.6% to -83.5%.

First: O=C1CCN(Cc2ccc(Br)cc2)CCN1CCO
Second: CCc1ccc(OCC(O)CN2CCN(CCO)CC2)cc1.Cl (centres unmarked)
The “hERG current change (%, negative = inhibition) at 10uM” value of the first is higher: -1.08% for the first, -15.3% for the second.

First: CCOc1ccc(S(=O)(=O)N(C)c2ccc(OCC(=O)Nc3nccs3)cc2)cc1
Second: Cc1cc(OCC(=O)Nc2ccc(OCc3ccccc3)cc2)nc(C(C)C)n1
The “hERG current change (%, negative = inhibition) at 10uM” value of the first is higher: 10.1% for the first, 3.36% for the second.

Compared with `O=C(O)CN1C(=O)C2C3C=CC(C2C1=O)C1C(=O)N(CC(=O)O)C(=O)C31` (centres unmarked), `COc1cc(/C=C2/SC(=S)N(CC(=O)O)C2=O)ccc1OCC(=O)Nc1ccc(C)c(C)c1` is lower in “hERG current change (%, negative = inhibition) at 10uM” value: 21.8% for the first, -6.69% for the second.

First: CSc1ccc(CN(C)C(=O)c2cccc(S(=O)(=O)N3CCN(Cc4ccccc4)CC3)c2)cc1
Second: COc1ccc(CCN2C(=O)CC(N3CCN(S(=O)(=O)c4ccccc4)CC3)C2=O)cc1 (centres unmarked)
The “hERG current change (%, negative = inhibition) at 10uM” value of the first is higher: -1.76% for the first, -18.7% for the second.

Compared with `COc1ccccc1/C=C1/C(=O)N(c2ccc([N+](=O)[O-])cc2)N=C1C`, `COCCCNC(=O)Cn1nnc(-c2ccc(NC(=O)c3ccccc3OC)cc2)n1` is lower in “hERG current change (%, negative = inhibition) at 10uM” value: 12.7% for the first, 6.89% for the second.

Going from `CCOC(=O)CSc1nc2ccccc2c(=O)n1CC` to `CCN(CC)C(=O)CSc1nc2ccccc2c(=O)n1CC`, the “hERG current change (%, negative = inhibition) at 10uM” value rises from -14.6% to -1.18%.

First: CCOC(=O)C(C)Sc1nc2ccccc2c(=O)n1CC1CCCCC1 (centres unmarked)
Second: CCOC(=O)CSc1nc2ccccc2c(=O)n1CC1CCCC1
The “hERG current change (%, negative = inhibition) at 10uM” value of the first is higher: -10.1% for the first, -67.3% for the second.

Compared with `CCN(CC)C(=O)CSc1nc2ccccc2c(=O)n1CC1CCCCC1`, `CCOC(=O)CSc1nc2ccccc2c(=O)n1CC1CCCO1` (centres unmarked) is higher in “hERG current change (%, negative = inhibition) at 10uM” value: -61% for the first, -6.58% for the second.

Compared with `Cl.c1ccc(N2CCCCC2)c(NC2=NCCC2)c1`, `c1ccc(Cc2nnc(N3CCCCC3)c3ccccc23)cc1` is lower in “hERG current change (%, negative = inhibition) at 10uM” value: -15.5% for the first, -26.7% for the second.

First: CN(C)/C=C1\NC(=S)N(c2ccccc2)C1=O
Second: Cc1ccc(-c2cc(-c3ccccc3)nc(N(C)N)n2)cc1
The “hERG current change (%, negative = inhibition) at 10uM” value of the first is higher: 28.4% for the first, 16.7% for the second.

Compared with `Cc1ccc2c(c1)N(CC(=O)N1CCOCC1)C(=O)CO2`, `CN1CCN(S(=O)(=O)c2ccc3c(c2)OCCO3)CC1` is higher in “hERG current change (%, negative = inhibition) at 10uM” value: 4.9% for the first, 12.1% for the second.

Going from `COCCCNc1nc2nonc2nc1N1CCN(C2CCCC2)CC1` to `CCN1C(=O)CC(N2CCN(c3ccc(OC)cc3)CC2)C1=O` (centres unmarked), the “hERG current change (%, negative = inhibition) at 10uM” value rises from -20.2% to -9.88%.

Compared with `CC1CC(C)CN(C(=O)c2ccc3ccccc3c2)C1` (centres unmarked), `CCN1CCN(C(c2cccs2)C(C)NC(=O)c2cccc(OC)c2)CC1` (centres unmarked) is higher in “hERG current change (%, negative = inhibition) at 10uM” value: -19.2% for the first, -4.05% for the second.

Going from `COc1cccc(OCC(O)CN2CCN(c3ccccn3)CC2)c1.Cl` (centres unmarked) to `CCc1ccc(OCC(O)CN2CCN(c3ccccn3)CC2)cc1.Cl` (centres unmarked), the “hERG current change (%, negative = inhibition) at 10uM” value falls from -12.7% to -67.4%.

First: CCc1ccc(OCC(O)CN2CCN(c3ccccc3)CC2)cc1.Cl (centres unmarked)
Second: CCCc1ccc(OCC(O)CN2CCN(c3ccccc3)CC2)cc1.Cl (centres unmarked)
The “hERG current change (%, negative = inhibition) at 10uM” value of the first is lower: -60.3% for the first, -46.5% for the second.

Compared with `CCc1ccc(OCC(O)CN2CCN(c3ccc(OC)cc3)CC2)cc1.Cl` (centres unmarked), `CCCc1ccc(OCC(O)CN2CCN(c3ccccn3)CC2)cc1.Cl` (centres unmarked) is lower in “hERG current change (%, negative = inhibition) at 10uM” value: -49.3% for the first, -63.6% for the second.

Going from `CC(=O)C1C(c2ccc3ncccc3c2)NC(=O)NC1(O)C(F)(F)F` (centres unmarked) to `CCc1ccc2nc(NC(=O)Cn3cnc4ccccc4c3=O)sc2c1`, the “hERG current change (%, negative = inhibition) at 10uM” value falls from 10.9% to 9.75%.

First: Cc1ccsc1/C=N/Nc1ncc(Cl)cc1Cl
Second: COc1ccc(-c2cnnc(N/N=C/c3ccc(O)c(O)c3)n2)cc1
The “hERG current change (%, negative = inhibition) at 10uM” value of the first is higher: 5.75% for the first, 2.82% for the second.

First: COc1ccc(C)cc1S(=O)(=O)N1CCN(S(=O)(=O)c2cc(C(=O)O)ccc2C)CC1
Second: CC(C)(C)c1ccc(COc2ccsc2C(=O)O)cc1
The “hERG current change (%, negative = inhibition) at 10uM” value of the first is higher: 3.86% for the first, -6.72% for the second.

Going from `CN(C(=O)COC(=O)c1ccc2c(=O)n3c(nc2c1)CCC3)C1CCS(=O)(=O)C1` (centres unmarked) to `CC1CCCCC12NC(=O)N(Cn1nnc3ccccc3c1=O)C2=O` (centres unmarked), the “hERG current change (%, negative = inhibition) at 10uM” value falls from 10.5% to -17.2%.

Going from `Cc1cc(C)nc(/N=C(\N)Nc2ccc(S(=O)(=O)Nc3nccc(C)n3)cc2)n1` to `CCOc1ccc(N/C(N)=N/c2nc(C)cc(C)n2)cc1`, the “hERG current change (%, negative = inhibition) at 10uM” value falls from 19.8% to -46.5%.

Going from `Cc1cc(C)nc(/N=C(\N)Nc2ccc(OCCC(C)C)cc2)n1` to `Cc1cc(C)nc(/N=C(\N)Nc2ccc(OCc3ccccc3)cc2)n1`, the “hERG current change (%, negative = inhibition) at 10uM” value falls from -71.8% to -78.2%.

Going from `Cc1cc(C)nc(/N=C(\N)Nc2cccc(OCc3ccccc3)c2)n1` to `CC(=O)Nc1cccc(N/C(N)=N/c2nc(C)cc(C)n2)c1`, the “hERG current change (%, negative = inhibition) at 10uM” value rises from -74.1% to 4.87%.

Going from `CCOC(=O)c1c(C)noc1CP(=O)(c1ccccc1)c1ccccc1` to `O=C(CCNC(=O)c1ccccc1)OCN1C(=O)c2ccccc2C1=O`, the “hERG current change (%, negative = inhibition) at 10uM” value rises from -6.61% to -5.38%.

First: CCC(=O)NC(c1ccc(OC)cc1)c1c(O)ccc2ccccc12 (centres unmarked)
Second: COc1ccc(Nc2nc3ccccc3n3nnnc23)cc1
The “hERG current change (%, negative = inhibition) at 10uM” value of the first is higher: 3.82% for the first, -7.93% for the second.

Compared with `COc1ccc(-c2cnnc(N/N=C/c3ccc(O)c(OC)c3)n2)cc1`, `COc1ccc(-c2cnnc(N/N=C/c3ccc(OC)c(OC)c3)n2)cc1` is higher in “hERG current change (%, negative = inhibition) at 10uM” value: -50.1% for the first, -35.7% for the second.

First: c1ccc(N2CCN(c3nnc(Cc4cccnc4)c4ccccc34)CC2)nc1
Second: O=C(Cn1nc(Cc2cccnc2)c2ccccc2c1=O)N1CCN(c2ccccn2)CC1
The “hERG current change (%, negative = inhibition) at 10uM” value of the first is lower: -50.1% for the first, -23.1% for the second.

Going from `COCCNC(=S)N(Cc1cccnc1)Cc1ccc(OC)c(OC)c1.O=C(O)C(=O)O` to `COCCCNC(=S)N(Cc1cccnc1)Cc1ccc(OC)c(OC)c1`, the “hERG current change (%, negative = inhibition) at 10uM” value rises from 9.52% to 12.4%.

Going from `Cc1ccc(CCNC(=O)CNC(=S)N(Cc2ccccc2)Cc2cccnc2)cc1` to `Cc1ccc(CNC(=O)CNC(=S)N(Cc2ccccc2)Cc2cccnc2)cc1`, the “hERG current change (%, negative = inhibition) at 10uM” value rises from -55% to -19.8%.

Going from `O=C(CNC(=S)N(Cc1ccccc1)Cc1cccnc1)NCCc1ccccc1` to `COc1ccc(CN(Cc2cccnc2)C(=S)NCCc2ccccc2)cc1OC.O=C(O)C(=O)O`, the “hERG current change (%, negative = inhibition) at 10uM” value falls from -41.3% to -50.5%.

First: CCCc1nn(C)c2c(=O)[nH]c(-c3cc(S(=O)(=O)Nc4ccc(NC(C)=O)cc4)ccc3OCC)nc12
Second: CCOc1ccc(-c2nnc(SCc3nc4ccccc4[nH]3)n2N)cc1
The “hERG current change (%, negative = inhibition) at 10uM” value of the first is higher: -21.2% for the first, -34.3% for the second.

Going from `O=C(NC1CCCCCC1)c1ccc(CS(=O)(=O)Cc2ccc(F)cc2)o1` to `COC(=O)CCCC1=CC2=C(c3ccccc3)C(=O)C(C)(OC(=O)C3CCCC3)C(=O)C2=CN1Cc1ccc(OC)cc1` (centres unmarked), the “hERG current change (%, negative = inhibition) at 10uM” value falls from 3.52% to -4.26%.

First: CCCCNC(=O)CS(=O)Cc1nc(-c2ccc(C)cc2)oc1C (centres unmarked)
Second: Cc1ccc(-c2cnc(NCc3cc4c(cc3[N+](=O)[O-])OCO4)n2C)cc1C
The “hERG current change (%, negative = inhibition) at 10uM” value of the first is higher: -17.5% for the first, -48.6% for the second.

Going from `COc1ccc(OCCN2CCN(C3CC(=O)N(CCC(C)C)C3=O)CC2)cc1` (centres unmarked) to `COc1ccc(-c2cnc(NCc3cc4c(cc3[N+](=O)[O-])OCO4)n2C)cc1`, the “hERG current change (%, negative = inhibition) at 10uM” value rises from -63.4% to -48.4%.

Going from `COC(=O)CCCC1=CC2=C(c3ccccc3)C(=O)C(C)(OC(=O)C3CCCC3)C(=O)C2=CN1Cc1ccco1` (centres unmarked) to `COC(=O)CCCC1=CC2=C(c3ccccc3)C(=O)C(C)(OC(=O)C3CCCC3)C(=O)C2=CN1CC1CC1` (centres unmarked), the “hERG current change (%, negative = inhibition) at 10uM” value rises from -56.8% to -39.9%.

First: CCOC(=O)CSc1nc(N)nc(C)c1Cl
Second: Cn1c(-c2ccccc2)cnc1NCc1cc(Cl)ccc1O
The “hERG current change (%, negative = inhibition) at 10uM” value of the first is lower: 13.4% for the first, 19.9% for the second.

Going from `Cc1cc(F)ccc1NCc1cc2c(cc1[N+](=O)[O-])OCO2.O=C(O)C(=O)O` to `Cn1c(-c2ccc(F)cc2)cnc1NCc1cc2c(cc1[N+](=O)[O-])OCO2.O=C(O)C(=O)O`, the “hERG current change (%, negative = inhibition) at 10uM” value falls from 7.77% to -57.8%.

Going from `Cn1c(-c2ccccc2)cnc1NCc1cc2c(cc1[N+](=O)[O-])OCO2` to `Cn1c(-c2ccc(Cl)cc2)cnc1NCc1cc2c(cc1[N+](=O)[O-])OCO2.O=C(O)C(=O)O`, the “hERG current change (%, negative = inhibition) at 10uM” value falls from -55% to -62.6%.
